Experimental data as given in PubChem BioAssay (NCI).
The panel holds about 83,000 compounds, 20% with a hit somewhere; the sample as a whole holds those more often.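 For each line, cells grew in 96-well plates with the test compound present at a single concentration for 48 hours.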 Activity calls are given as the source filed them. Rule for the calls: active = growth percent below 10; inactive = the rest.

The compounds below were run on M14 melanoma (assay: NCI-60 one-dose screen, 48 h (100 = growth as untreated, 0 = no growth, -100 = all killed)). Conditions: 10 µM unless noted.
With `CCCCNC(=O)Oc1ccc(/C(=C(/C)Cc2ccc(OC)cc2)c2ccc(OCCN(CC)CC)cc2)cc1` the growth was 52.1% (inactive).
`Cc1nc2sc(C(=O)Nc3cccc(Br)c3)c(N)c2cc1C(O)c1ccccc1` (stereo not given) was tested, and the growth was 16.7% (inactive).
For `CCn1cc(C(=O)O)c(=O)c2cc(F)c(N3CCN(CC(=O)Nc4ccc(S(=O)(=O)Nc5nccc(C)n5)cc4)C(C)C3)c(F)c21` (stereo not given), the growth was 103% (inactive).
For `C#CCOc1ccc2ncnc(Nc3ccc(NC(=O)C=C)cc3)c2c1`, the growth was -52.4% (active).
`Nc1ncnc2c1C(c1ccc(Br)cc1)c1sc3c(F)cccc3c1O2` (stereo not given) was tested, and the growth was 103% (inactive).
For `N#Cc1nc(-c2ccc(Cl)cc2)oc1S(=O)(=O)N1CCN(c2ccc(F)cc2)CC1`, the growth was 95% (inactive).
For `CCn1c(SCC(=O)N/N=C(\C)c2ccc(Cl)cc2)nc2c1c(=O)n(C)c(=O)n2C`, the growth was 97.4% (inactive).
With `Cc1ccc(C2=Nc3c(N)ncnc3NC(c3cccc(Nc4ccnc5cc(C(F)(F)F)ccc45)c3)C2)cc1` (stereo not given) the growth was 16% (inactive).
`CCCCCCCCCCCCCCCCCCOc1ccccc1CC(=O)OCC[N+](C)(C)C` was tested, and the growth was 6.22% (active).
With `CC(C)C1=NOC(=O)C1=Cc1cn(-c2ccccc2)nc1-c1ccc(F)cc1` the growth was 67.4% (inactive).
For `O=C(NNC(=O)c1ccc(NC(=O)c2ccccn2)cc1)Nc1ccc([N+](=O)[O-])cc1`, the growth was 100% (inactive).
In the case of `CSc1nc2ccccc2cc1/C=C1/C=C(c2ccccc2)NC1=O`, the growth is reported as 66.8% (inactive).
`CC(C)c1ccc(-n2c(=S)[nH]c3sc4cc(O)ccc4c3c2=O)cc1` was tested, and the growth was 94.6% (inactive).
With `C=C1C(=O)O[C@H]2[C@H]1CC/C(COC(=O)c1cc3ccccc3s1)=C\CC[C@@]1(C)O[C@@H]21` the growth was -81.1% (active).
With `COc1ccc(OC)c(/C=N/Nc2ncnc3c2c(C)nn3C)c1` the growth was 101% (inactive).
`NC(=O)c1ccc(-c2c3ccccc3cc3c2ccc2ccccc23)cc1` was tested, and the growth was 14.9% (inactive).
With `NNc1nc(-c2cccnc2)nc2c1sc(=S)n2-c1ccccc1` the growth was 99.9% (inactive).
With `CN(C)CC(C)(C)C(=O)/C=C/c1ccccc1` the growth was -50.4% [25 µM] (active).
`Cc1ccc(Nc2cc(N)nc(N)n2)cc1Cl` was tested, and the growth was 93.5% (inactive).
With `COc1ccc(CNc2c3ccccc3nc3ccccc23)cc1` the growth was 37.1% (inactive).
In the case of `CN(c1cc2ncc(=O)[nH]c2cc1NC(N)=NCc1ccc(Cl)cc1)C1CCCCC1`, the growth is reported as 40.1% (inactive).
In the case of `Cc1cccc(CNc2c3ccccc3nc3ccccc23)c1`, the growth is reported as 22.8% (inactive).
In the case of `Fc1cc2c(cc1Cl)N(c1ncnc3ccc(-c4ccc5n[nH]nc5c4)cc13)CC2`, the growth is reported as 94.8% (inactive).
`CC(C)c1ccc(Cc2cnc(NC(=O)c3cc(Br)cs3)s2)cc1` was tested, and the growth was 15.8% (inactive).
`O=C1Nc2ccc(C(=O)O)cc2/C1=N/c1nnc(Sc2ccccc2)s1` was tested, and the growth was 104% (inactive).
In the case of `O=C(Nc1nc2ccc(C(=O)N3CCN(/C=C/c4ccccc4)CC3)cc2s1)c1ccc(NCCc2ccccc2)c([N+](=O)[O-])c1`, the growth is reported as 12.9% (inactive).
`O=C(c1ccncc1)N1N=C(c2ccc(Cl)cc2)C[C@H]1c1cn(-c2ccccc2)nc1-c1ccccc1` was tested, and the growth was 107% (inactive).
For `CCc1ccc(CCCC(=O)O)cc1`, the growth was 94.2% (inactive).
With `CSc1nc2ccccc2cc1/C=[N+](\[O-])c1ccccc1` the growth was 27.6% (inactive).
`NC(=O)CSc1oc(-c2ccccc2)nc1S(=O)(=O)c1ccc(Br)cc1` was tested, and the growth was 83.5% (inactive).
For `N#CC1=C(N)Oc2c(c(=O)[nH]c3ccc(Cl)cc23)C12C(=O)c1ccccc1C2=O`, the growth was 97.8% (inactive).
`CC/C(=C(/c1ccc(Cl)cc1)c1ccc(OCCN2CCCCC2)cc1)c1ccc(OC)cc1` was tested, and the growth was 28.2% (inactive).
For `NC(Cc1ccc(O)c([N+](=O)[O-])c1)C(=O)O` (stereo not given), the growth was 101% (inactive).
`Nc1c(C(=O)Nc2ccncc2)sc2nc3c(cc12)C(O)CCC3` (stereo not given) was tested, and the growth was 114% (inactive).
`COc1ccc(NC2=C(I)C(=O)c3ncccc3C2=O)cc1` was tested, and the growth was -65.7% (active).
`CCOc1ccc(NC(=O)CSc2oc(-c3ccccc3)nc2S(=O)(=O)c2ccc(C)cc2)cc1` was tested, and the growth was 71% (inactive).
For `O=S(=O)(Nc1cc(F)cc(Cl)c1)c1ccc(-c2cnc(C3CC3)o2)cc1`, the growth was 25.2% (inactive).
In the case of `CC1(C)COB(OCC(C)(C)COB2OCC(C)(C)CO2)OC1`, the growth is reported as 105% (inactive).
In the case of `O=C(Nc1ccccc1O)c1ccc(CNC(=O)c2sccc2Nc2ccnc(C(F)(F)F)c2)cc1`, the growth is reported as 58.3% (inactive).
`CCC(C)N(CCNc1cc(OC)cc2cccnc12)CC(C)C` (stereo not given) was tested, and the growth was 110% (inactive).
